PI4K2A inh: qHTS for small molecular inhibitors of PI4K2A; AID 1346378, 2018; Phosphatidylinositol 4-kinase type 2-alpha (Homo sapiens), Q9BTU6; activity change, negative = inhibition, % at 76.9 µM; purified PI4K2A, ADP-Glo luminescence, 1 h; stronger effect = lower value; hit rate 0.13% among 420,000; in the data active = activity change below about -50%; inconclusive = mostly about -30% to -49%
Target sequence (Q9BTU6 whole entry, looked up): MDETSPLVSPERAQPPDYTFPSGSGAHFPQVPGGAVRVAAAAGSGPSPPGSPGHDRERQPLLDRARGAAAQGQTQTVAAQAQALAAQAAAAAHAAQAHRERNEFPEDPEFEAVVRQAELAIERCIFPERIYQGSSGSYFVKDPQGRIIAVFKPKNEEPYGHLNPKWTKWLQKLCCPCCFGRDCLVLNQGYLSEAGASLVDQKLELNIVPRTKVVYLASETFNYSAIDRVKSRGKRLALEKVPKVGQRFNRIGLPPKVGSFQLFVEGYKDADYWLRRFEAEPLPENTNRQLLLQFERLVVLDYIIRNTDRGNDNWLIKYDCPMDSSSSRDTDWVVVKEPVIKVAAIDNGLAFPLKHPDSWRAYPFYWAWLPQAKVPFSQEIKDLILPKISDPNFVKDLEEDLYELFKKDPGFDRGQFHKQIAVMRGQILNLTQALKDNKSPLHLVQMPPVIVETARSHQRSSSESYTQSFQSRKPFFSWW
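ADP-Glo luminescence measured ADP generated by PI4K2A enzyme (4 ug/mL before mixing) with 1.2 mM PI substrate (pre-mix) and 300 microM ATP (pre-mix). Tris pH7.5 buffer with MgCl2, Triton X-100; 1 h reaction at ambient temperature.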
KB-3-1 cytotox: qHTS assay for MDR1-selective chemotherapeutics: Primary screen using the parental adenocarcinoma cell KB-3-1; KB-3-1 viability, CellTiter-Glo ATP luminescence, 72 h; Potency, µM (titrated, usually from 46.1 µM), most hits filed as cytotoxic; hit rate 1.4% among 400,000; AID 1347075, 2019; also: nearly all actives have a fitted effect of over 60% in size
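Multi-concentration cytotoxicity screen in KB-3-1 cells grown in DMEM lacking phenol red with 10% FBS. After 72 h at 37 °C with compound, ATP-dependent luminescence was recorded.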
A549 tox: Nrf2 qHTS screen for inhibitors: counterscreen for cytotoxicity; A549 ARE-Fluc cells, CellTiter-Fluor viability, 18-24 h; Potency, µM (highest dose often 46 µM), most hits filed as inhibitors; hit rate 0.16% among 390,000; AID 504648, 2011
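A549 ARE-Fluc cells in 5% FBS OPTI-MEM, 5000 cells/well, rested 2 h then exposed to compounds in concentration-response for 18-24 h at 37 °C. Viability by CellTiter-Fluor fluorescence (Ex 405/Em 525) after 30 min; luciferase luminescence (BugLite, 15 min, RT) read afterwards.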
Nrf2 block: Nrf2 qHTS screen for inhibitors | A549 ARE-Fluc reporter, luciferase luminescence, 18-24 h | Potency, µM (titrated, usually from 46 µM), actives largely listed as inhibitors | hit rate 2.1% among 360,000; also: nearly all actives have a fitted effect of over 60% in size
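Concentration-response testing used A549 ARE_Fluc cells at 5000 cells/well. Following an 18-24 h compound incubation, viability was read by fluorescence (Ex 405/Em 525) and luciferase output by luminescence.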
KB-V1 MDR tox: qHTS assay for MDR1-selective chemotherapeutics: Primary screen using the drug-selected MDR subline cells KB-V1; KB-V1 MDR cells viability, CellTiter-Glo, 72 h; Potency, µM (doses to about 46.1 µM), most hits filed as cytotoxic; hit rate 3.4% among 400,000; AID 1347076, 2019; also: nearly all actives have a fitted effect of over 60% in size
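Cells of the MDR subline KB-V1 are plated, dosed with compound at multiple concentrations, and incubated 72 h at 37 degrees C; CellTiter-Glo is then added and luminescence read after 10 min.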
Giardia killer: Small Molecules that selectively kill Giardia lamblia: qHTS; hit rate 0.15% among 340,000; activity change, % at 7.66 µM, hits read low; Giardia lamblia trophozoite viability; AID 540267, 2011; in the data active = activity change below about -80%; inconclusive = between about -30% and that limit;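 also: parasites exposed to compound for two days anaerobically before the ATP read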
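Killing of trophozoites was scored by loss of ATP luminescence after a 48 hrs anaerobic exposure to compounds at 37 deg C, using 100 cells per well.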
A number is an active result. Rows were chosen to be rich in hits. Some 5.7% of all compounds tested hit in one or more screens of this group. Unless noted, calls follow the shape of the dose curve; as a rule, active = well fitted curve in the direction sought with a large enough effect; inconclusive = small, poorly fitted or top-dose-only effect, or another doubt; inactive = no such curve, though single readings can be large; an effect the other way counts as inactive or inconclusive.

`CC1CCN(S(=O)(=O)c2ccc3c(c2)c(=O)c(C(=O)NCc2ccco2)cn3C)CC1` gave PI4K2A inh inactive, KB-3-1 cytotox inconclusive, A549 tox inactive, Nrf2 block inconclusive, KB-V1 MDR tox 9.2µM and Giardia killer inactive.
COc1ccc(-n2c(SCC(=O)c3ccc4ccccc4c3)nnc2-c2ccccc2)cc1 was read as PI4K2A inh inactive.
Screening CCC1=Nc2cc(C(=O)NCCN3CCCC3)ccc2Sc2ccccc21 returned PI4K2A inh inactive, KB-3-1 cytotox inactive, A549 tox inactive, Nrf2 block inconclusive, KB-V1 MDR tox inactive and Giardia killer inactive.
CCN(CC)CCNC(=O)c1c(O)c2cccc3c2n(c1=O)CCC3 was read as PI4K2A inh inactive, KB-3-1 cytotox inactive, A549 tox inactive, Nrf2 block inactive, KB-V1 MDR tox 0.73µM and Giardia killer inactive.
Screening CC(C)Cn1cc(C(=O)N2CCN(c3cccc(Cl)c3)CC2)c2c3ccccc3n(C)c2c1=O returned PI4K2A inh inactive, KB-3-1 cytotox inconclusive, A549 tox inconclusive, Nrf2 block 20.6µM and KB-V1 MDR tox inactive.
For Cn1c(O)c(N=NC(=O)c2ccccc2O)c2ccccc21 the results were PI4K2A inh inactive, KB-3-1 cytotox inactive, A549 tox inactive, Nrf2 block inactive, KB-V1 MDR tox 16µM and Giardia killer inconclusive.
For Cn1nc([N+](=O)[O-])nc1Oc1ccc(C(C)(C)C)cc1 the results were PI4K2A inh inactive, KB-3-1 cytotox inactive, A549 tox inactive, Nrf2 block inactive, KB-V1 MDR tox 14.6µM and Giardia killer inactive.
Screening O=C(Nc1ccc([N+](=O)[O-])cc1)Nc1nc(-c2ccc(Cl)s2)cs1 returned PI4K2A inh inactive, KB-3-1 cytotox 2.9µM, A549 tox inconclusive, Nrf2 block inconclusive, KB-V1 MDR tox inconclusive and Giardia killer inactive.
Screening O=C(N/N=C/c1ccc(Cl)cc1)c1n[nH]c2c1CCCC2 returned PI4K2A inh inactive, KB-3-1 cytotox 4.6µM, A549 tox inconclusive, Nrf2 block inconclusive, KB-V1 MDR tox 1.3µM and Giardia killer inactive.
`O=C1c2cccc3cccc(c23)C(=O)N1CC1CCN(S(=O)(=O)c2ccccc2)CC1` gave PI4K2A inh inactive, KB-3-1 cytotox inactive, A549 tox inactive, Nrf2 block inactive, KB-V1 MDR tox inactive and Giardia killer inactive.
Cc1ccc(C2CC(c3ccccc3)=NN2C(=S)Nc2ccccc2)o1 (configuration not stated) was read as PI4K2A inh inactive, KB-3-1 cytotox 5.8µM, A549 tox inactive, Nrf2 block inconclusive, KB-V1 MDR tox 5.2µM and Giardia killer inactive.
`CCCCC(=O)Nc1ccc(C(=O)Nc2ccc(OC)cc2[N+](=O)[O-])cc1` gave PI4K2A inh inactive, KB-3-1 cytotox inactive, A549 tox inconclusive, Nrf2 block 21µM, KB-V1 MDR tox inconclusive and Giardia killer inactive.
Screening COc1ccc(N2CCOCC2)c(NC(=O)c2cc3ccccc3o2)c1 returned PI4K2A inh inactive, KB-3-1 cytotox inactive, A549 tox inactive, Nrf2 block inactive, KB-V1 MDR tox 12µM and Giardia killer inactive.
Screening Cc1ccccc1NS(=O)(=O)c1cc(C(=O)N2CCCC2)ccc1C returned PI4K2A inh inactive, KB-3-1 cytotox inactive, A549 tox inactive, Nrf2 block inactive, KB-V1 MDR tox inactive and Giardia killer inactive.
O=C(CSc1ncc(C(F)(F)F)cc1Cl)N1CCN(S(=O)(=O)c2ccc(Cl)cc2)CC1 was read as PI4K2A inh inactive, KB-3-1 cytotox inactive, A549 tox inactive, Nrf2 block inconclusive, KB-V1 MDR tox inactive and Giardia killer inactive.
`CCN1CCc2c(sc(-n3cccc3)c2C(C)NC(=O)Nc2cc(Cl)c(OC)cc2OC)C1` (configuration not stated) gave PI4K2A inh inactive, A549 tox inactive and Nrf2 block inconclusive.
For CN1CCN(S(=O)(=O)c2cccc(C(=O)Nc3nc(-c4ccccc4)cs3)c2)CC1 the results were PI4K2A inh inactive, KB-3-1 cytotox inconclusive, A549 tox inactive, Nrf2 block inactive, KB-V1 MDR tox 3.26µM and Giardia killer inactive.
For Cc1nc2ccc(NS(=O)(=O)c3c(C)c(C)cc(C)c3C)cc2s1 the results were PI4K2A inh inactive, KB-3-1 cytotox inconclusive, A549 tox inactive, Nrf2 block 15µM, KB-V1 MDR tox inconclusive and Giardia killer inactive.
Screening CCOC(=O)CNC(=O)CSc1nnc(-c2ccccc2)n1CC returned PI4K2A inh inactive.
For CCCC(=O)N1CCC(NS(=O)(=O)c2ccc3c(c2)CCN3C(C)=O)CC1 the results were PI4K2A inh inactive.
COc1cc(C(=O)N2CCN(c3ccccn3)CC2)cc(OC)c1OC was read as PI4K2A inh inactive, KB-3-1 cytotox inactive, A549 tox inactive, Nrf2 block inactive, KB-V1 MDR tox inactive and Giardia killer inactive.
Cc1nc2ccc(NS(=O)(=O)c3ccccc3F)cc2s1 was read as PI4K2A inh inactive, KB-3-1 cytotox inactive, A549 tox inactive, Nrf2 block inconclusive, KB-V1 MDR tox inactive and Giardia killer inconclusive.
Screening Cc1nc(N2CCOCC2)c2c(C)c(C(=O)Nc3ccccc3Cl)sc2n1 returned PI4K2A inh inactive, KB-3-1 cytotox inactive, A549 tox inactive, Nrf2 block inactive, KB-V1 MDR tox inactive and Giardia killer inactive.
For CCOC(=O)[C@@]12CCC3=C1N(CCC3)C(=O)[C@H](CC(=O)N1CCOCC1)C2 the results were PI4K2A inh inactive.
COc1ccc(CCNC(=O)CN(c2cc(OC)ccc2OC)S(=O)(=O)c2ccccc2)cc1 was read as PI4K2A inh inactive, KB-3-1 cytotox inactive, A549 tox inactive, Nrf2 block inactive, KB-V1 MDR tox 23µM and Giardia killer inactive.
COc1ccc(OC)c(-c2csc(-c3c(N)c(C(=O)c4ccc(Cl)cc4)n4ccccc34)n2)c1 was read as PI4K2A inh inactive, KB-3-1 cytotox inactive, A549 tox inactive, Nrf2 block inactive and KB-V1 MDR tox inactive.
Nc1cc(=O)[nH]c(SCCNS(=O)(=O)c2ccccc2)n1 was read as PI4K2A inh inactive, KB-3-1 cytotox inactive, A549 tox inactive, Nrf2 block inactive, KB-V1 MDR tox inactive and Giardia killer inactive.
CC(C)NC(=S)NNc1ncnc2sc3c(c12)CC(C)(C)OC3 was read as PI4K2A inh inactive, KB-3-1 cytotox inactive, A549 tox inactive, Nrf2 block inactive, KB-V1 MDR tox inactive and Giardia killer inactive.
COC(=O)C1=CN(c2c(C)cc(C)cc2C)C(N)=C(C#N)C1c1ccccc1 (configuration not stated) was read as PI4K2A inh inactive, KB-3-1 cytotox inactive and KB-V1 MDR tox inconclusive.
For Cn1c(/C(C#N)=C(\O)c2ccccc2Cl)nc2ccccc21 the results were PI4K2A inh inactive, KB-3-1 cytotox inactive, A549 tox inactive, Nrf2 block inconclusive, KB-V1 MDR tox inconclusive and Giardia killer inactive.
